SW480 rereplic: induces DNA re-replication in SW480 colon adenocarcinoma cells; SW480 DNA re-replication, Hoechst DNA content imaging, 48 h; Potency, µM (titrated, usually from 46.1 µM), inactives show top-dose re-replication activation, most hits filed as activators; 1.8% of 340,000 active; further: potency means the concentration at half of the fitted maximal effect; % of control where 0% means no effect; nearly all actives have a fitted effect of over 55% in size
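250 cells/well; 23 nL cpd via pin tool; 48 hr, 37 C, 5% CO2; Hoechst 40 min; imager read of total nuclear intensity, ex 405/em 500-530 nm.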
IL-1B inflam inh: blocks inflammasome-driven IL-1 beta release | activity change, % at 57.5 µM | THP-1 LPS/ATP IL-1B secretion, AlphaLISA, 16 h; stronger effect = lower value | 4.7% of 360,000 active; in the data active means activity change below about -50%; inconclusive means mostly about -30% to -49%; further: on the % scale 0 is the no-effect control and ±100 the full control effect
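THP-1 cells pretreated 1 hr with compounds (up to 57.5 uM final), then stimulated with LPS (250 ng/mL final) plus ATP (1.25 mM final); secreted IL-1B measured by AlphaLISA after 16 hr, decreased signal indicating inhibition.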
DT40 TDP1 CPT: growth inhibition of DT40 Tdp1-/-;hTDP1 cells with camptothecin (screen for TDP1 inhibitors) | Potency, µM (titrated, usually from 46.2 µM), for inactives: at the top dose activity change, negative = growth inhibition, hits mostly inhibitors | 12% of 420,000 active | chicken DT40 Tdp1-/-;hTDP1 cells + 20 nM CPT, ATP luminescence, 48 h | AID 686979; further: potency means the concentration at half of the fitted maximal effect; on the % scale 0 is the no-effect control and ±100 the full control effect; nearly all actives have a fitted effect of over 55% in size
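Chicken DT40 Tdp1-/- cells complemented with human TDP1, 400 cells/well, exposed to compounds plus 20 nM camptothecin for at least 48 h at 37 C; viability read as ATP content by CellTiter-Glo luminescence.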
MCF10A rerep: DNA re-replication induction in MCF 10a cells; MCF 10A DNA re-replication, Hoechst nuclear intensity, 48 h; 2.9% of 350,000 active; Potency, µM (highest dose often 46.1 µM), for inactives: at the top dose activity, positive = re-replication, usual class: activators; AID 624296; further: potency means the concentration at half of the fitted maximal effect; % of control where 0% means no effect; nearly all actives have a fitted effect of over 50% in size
BCR signal inh: inhibitors of chronic active B-cell receptor signaling; ABC-DLBCL IkBa-CBG/CBR reporter, luminescence ratio, 4 h; Potency, µM (highest dose often 46.1 µM), for inactives: top-dose activity change, negative = inhibition, actives largely listed as inhibitors; 0.05% of 340,000 active; AID 493014; active means well fitted inhibition curve with a large enough effect in the signal ratio, with a control signal flat, not every such curve was filed as active; inconclusive means small, poorly fitted or top-dose-only effect, or effect the other way, or a change in a side signal; the % refers to the signal ratio;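 further: potency means the concentration at half of the fitted maximal effect; plate controls were basal doxycycline-induced cells for no effect and cells given 10 µM MG132 for full effect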
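Compounds up to 46 uM were incubated four hours with TMD8 cells whose green CBG68 luciferase is fused to IkappaBalpha; red CBR luminescence normalised the signal, and concentration-effect curves were fitted to fusion, red and ratio data.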
TDP1 cell noCPT: qHTS for Inhibitors of human tyrosyl-DNA phosphodiesterase 1 (TDP1): qHTS in cells in absence of CPT. DT40 Tdp1-/- hTDP1 cells, no CPT, ATP luminescence, 48 h. Potency, µM (doses to about 46.2 µM), for the others: at the highest dose activity change, negative = growth inhibition, most hits filed as inhibitors. 15% of 420,000 active. AID 686978, 2013; further: potency means the concentration at half of the fitted maximal effect; on the % scale 0 is the no-effect control and ±100 the full control effect; nearly all actives have a fitted effect of over 55% in size
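Chicken DT40 Tdp1-/- cells stably complemented with human TDP1 were seeded at 400 cells/well with DMSO in place of 20 nM camptothecin. After compound pinning, cells grew at least 48 hr at 37 °C; viability read by CellTiter-Glo luminescence.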
Numbers without * were called inactive; i = inactive; ? = inconclusive; · = no result given; [ ] = dose if it differs, or a comment. A selection: hits, their analogues and other compounds. The true share with any hit is near 19%. Unless noted, the call rests on the fitted dose curve; in most records, active means well fitted curve in the direction sought with a large enough effect; inconclusive means small, poorly fitted or top-dose-only effect, or another doubt; inactive means no such curve, though single readings can be large; an effect the other way counts as inactive or inconclusive.

SMILES	SW480 rereplic	IL-1B inflam inh	DT40 TDP1 CPT	MCF10A rerep	BCR signal inh	TDP1 cell noCPT
COC(=O)c1ccc(-c2ccc(/C=N/N3C(=O)C4C5C=CC(C6CC56)C4C3=O)o2)cc1 (centres undefined)	-2%	-57*	?	?	?	18µM*
Cn1ccc2c(/C=C/c3ccc(F)cc3)cc3c(c21)C1CCC3C1 (centres undefined)	·	16	-16%	·	·	?
COc1ccc(-c2cn(CC[C@@H]3CC[C@H](NC(=O)Cc4ccccn4)[C@@H](CO)O3)nn2)cc1	·	-17	-6%	·	·	-7%
O=c1c2ccccc2c(C=NC2CCN(Cc3ccccc3)CC2)c(O)n1Cc1ccc2c(c1)OCO2	·	·	·	·	3%	·
COc1cc(C)c(C2NC(=O)c3ccccc3N2)cc1C (centres undefined)	7.3µM*	8	2.6µM*	7.3µM*	·	2.1µM*
COC(=O)c1c(NC(=O)/C=C/C(=O)O)sc(Cc2ccccc2)c1C	?	-111*	21µM*	15µM*	?	?
CCc1ccccc1NC(=O)C(C)n1nc(-c2ccc(C)c(C)c2)ccc1=O (centres undefined)	·	·	23µM*	·	·	?
O=C(Nc1ccc(C(=O)N2CCN(c3cccc(Cl)c3)CC2)cc1)c1nsc2ccccc12	·	·	?	·	·	13µM*
Cc1cc2ccccc2n1CCNC(=O)C1CCCC1	-4%	-12	-3%	-1%	-7%	?
COc1ccc(-n2nc(C(=O)N3CCN(c4cccc(C)c4)C(C)C3)c3c4ccccc4n(C)c3c2=O)cc1 (centres undefined)	·	·	-11%	·	·	?
CN1CCN(c2ccc(S(=O)(=O)N3CCCCC3)cc2NC(=O)/C=C/c2ccc(Cl)c([N+](=O)[O-])c2)CC1	?	-81*	?	?	?	?
C[C@]12C(=O)N(c3ccc(C(F)(F)F)cc3)C(=O)N1[C@@H]1c3ccccc3OC[C@@H]1[C@H]2c1ccccc1	8%	-9	23µM*	-30%	18%	?
CCOC(=O)Cc1ccc(NC(=O)NCc2cccn2Cc2ccccc2)cc1	·	·	13µM*	·	·	21µM*
Cc1cc(-n2c(C)nc3ccccc3c2=O)ccc1NC(=O)c1ccc(C)c([N+](=O)[O-])c1	·	·	7.3µM*	·	11%	5.2µM*
Cc1ccc(-n2cnc3cc(C(=O)NCc4ccc(F)cc4)ccc32)c(C)c1	·	·	21µM*	·	?	?
COc1ccc(Cl)cc1NS(=O)(=O)c1cccc(C(=O)NCC(c2ccco2)N(C)C)c1 (centres undefined)	-11%	i	?	?	0%	-29%
CC(=O)OC(=C(OC(C)=O)c1ccccc1)c1ccccc1	-1%	-5	-30%	-1%	·	-5%
CCCCNc1c(-c2cccnc2)nc2nc(C)cc(C)n12	·	0	?	·	·	12µM*
CC[N+]1(CC)CCC(=C(c2ccccc2)c2ccccc2)C1C (centres undefined)	·	·	5.3µM*	·	·	3.3µM*
O=C(NCCN1CCC(n2c(=O)[nH]c3ccccc32)CC1)N1c2ccccc2Sc2ccccc21	·	-2	?	·	·	16µM*
COc1ccc(CC(N)c2csc(NC(=O)Nc3ccc(F)cc3)n2)cc1 (centres undefined)	·	-65*	23µM*	·	·	13µM*
Cc1c(OCC(=O)NC2CC(C)(C)NC(C)(C)C2)ccc2c1oc(=O)c1ccccc12	13µM*	?	?	2%	0%	12µM*
O=C(CC[C@H]1O[C@@H](n2cnc3c(NC(=O)c4ccccc4)ncnc32)[C@H](O)[C@@H]1O)NCC1CCN(Cc2ccccc2)CC1	·	19	-5%	·	·	-5%
COc1cc(CN2CCCC(C(=O)c3ccc4c5c(cccc35)CC4)C2)cc(OC)c1O (centres undefined)	?	-7	4.6µM*	21µM*	-28%	4.6µM*
O=C1CCC(C(=O)OCC(=O)c2ccccc2)N1 (centres undefined)	-4%	17	?	-3%	-3%	-24%
SMILES	SW480 rereplic	IL-1B inflam inh	DT40 TDP1 CPT	MCF10A rerep	BCR signal inh	TDP1 cell noCPT
O=C(COC(=O)/C=C/c1cc(Br)ccc1F)NC1CC1	-1%	-9	9%	-1%	0%	-14%
CC(C)NC(=O)C1C(c2ccc(C(F)(F)F)cc2)=Nc2ccccc2N1C(=O)c1cccc(C(F)(F)F)c1 (centres undefined)	·	37	?	·	·	?
CCN(C[C@H]1N[C@@](CC)(C(=O)OC)[C@H]2C(=O)N(Cc3ccccc3)C(=O)[C@@H]12)S(=O)(=O)c1ccc(-c2ccccc2)cc1	2%	0	?	-11%	0%	?
COC(=O)c1ccc2nc(-c3ccccc3)c(Cc3ccsc3)n2c1	·	20	21µM*	·	·	?
O=C(NCCCc1ccccc1)C1CCN(C(=O)N2CCOc3ccc(Cl)cc32)CC1	·	·	16µM*	·	·	15µM*
COc1ccc(COc2cc(-c3cccc(OC)c3)nc3ccc(NC(=O)c4cccnc4)cc23)cc1	?	18	?	?	0%	?
CN(C)CCNC(=O)/C(=C/c1ccc(-c2ccc(Cl)cc2Cl)o1)NC(=O)c1ccccc1	?	-67*	?	7.3µM*	-4%	?
Cc1ccc2c(=O)cc(C(=O)Nc3sc4c(c3C(=O)NCC3CCCO3)CCCC4)oc2c1C (centres undefined)	·	·	-3%	·	·	-17%
COc1ccc(C)cc1Nc1nc2cc(Cl)c(Cl)cc2nc1-n1nc(C)cc1C	·	·	6%	·	·	3%
COc1ccccc1NC(=O)c1nc(SCc2ccccc2F)ncc1Cl	·	·	?	·	·	-7%
CC(=O)NC12CC3CC(C1)CC(C(=O)N1CCN(S(=O)(=O)c4ccc(C(C)C)cc4)CC1)(C3)C2	?	15	?	0%	1%	?
Cc1cc(C)c(OCC(=O)N(Cc2cccc(F)c2)Cc2ccco2)c(C)c1	·	·	15µM*	·	·	18µM*
Cc1ccc(NC(=O)NC2CCCCCCC2)cc1C	-17%	5	?	?	0%	-6%
Cc1ccc(C(=O)Nc2ccc3nc(SCC(=O)N4CCCc5ccccc54)sc3c2)cc1	·	·	12µM*	·	·	7.3µM*
COc1cccc2c1C(=O)c1c(O)c3c(c(O)c1C2=O)CC(O)(C(=O)CO)CC3OC1CC(N(C)C)C(O)C(C)O1 (centres undefined)	-9%	-100*	0.015µM*	1%	·	0.15µM*
COc1ccc(C(=O)c2cn(CC(=O)Nc3cc(OC)cc(OC)c3)c3ccc(OC)cc3c2=O)cc1	·	·	-10%	·	12%	?

Screening data: PubChem, National Center for Advancing Translational Sciences (NCATS)
